{"source": "paper PMC4336329", "about": "(PLoS ONE, 2015)", "note": "The whole screen tested about 310,000 compounds, of which about 14,000 (4.5%) showed an effect of 50% or more. The effect is printed as a negative number. Shown is part of a subset that was picked to be rich in strong results.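 Further: peak tail current of the secondary pulse compared with the same well before compound.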"}
{"molecular_target": "human ether-à-go-go-related gene (hERG) potassium channel (human, UniProt Q12809)", "sequence (Q12809 whole entry, looked up)": "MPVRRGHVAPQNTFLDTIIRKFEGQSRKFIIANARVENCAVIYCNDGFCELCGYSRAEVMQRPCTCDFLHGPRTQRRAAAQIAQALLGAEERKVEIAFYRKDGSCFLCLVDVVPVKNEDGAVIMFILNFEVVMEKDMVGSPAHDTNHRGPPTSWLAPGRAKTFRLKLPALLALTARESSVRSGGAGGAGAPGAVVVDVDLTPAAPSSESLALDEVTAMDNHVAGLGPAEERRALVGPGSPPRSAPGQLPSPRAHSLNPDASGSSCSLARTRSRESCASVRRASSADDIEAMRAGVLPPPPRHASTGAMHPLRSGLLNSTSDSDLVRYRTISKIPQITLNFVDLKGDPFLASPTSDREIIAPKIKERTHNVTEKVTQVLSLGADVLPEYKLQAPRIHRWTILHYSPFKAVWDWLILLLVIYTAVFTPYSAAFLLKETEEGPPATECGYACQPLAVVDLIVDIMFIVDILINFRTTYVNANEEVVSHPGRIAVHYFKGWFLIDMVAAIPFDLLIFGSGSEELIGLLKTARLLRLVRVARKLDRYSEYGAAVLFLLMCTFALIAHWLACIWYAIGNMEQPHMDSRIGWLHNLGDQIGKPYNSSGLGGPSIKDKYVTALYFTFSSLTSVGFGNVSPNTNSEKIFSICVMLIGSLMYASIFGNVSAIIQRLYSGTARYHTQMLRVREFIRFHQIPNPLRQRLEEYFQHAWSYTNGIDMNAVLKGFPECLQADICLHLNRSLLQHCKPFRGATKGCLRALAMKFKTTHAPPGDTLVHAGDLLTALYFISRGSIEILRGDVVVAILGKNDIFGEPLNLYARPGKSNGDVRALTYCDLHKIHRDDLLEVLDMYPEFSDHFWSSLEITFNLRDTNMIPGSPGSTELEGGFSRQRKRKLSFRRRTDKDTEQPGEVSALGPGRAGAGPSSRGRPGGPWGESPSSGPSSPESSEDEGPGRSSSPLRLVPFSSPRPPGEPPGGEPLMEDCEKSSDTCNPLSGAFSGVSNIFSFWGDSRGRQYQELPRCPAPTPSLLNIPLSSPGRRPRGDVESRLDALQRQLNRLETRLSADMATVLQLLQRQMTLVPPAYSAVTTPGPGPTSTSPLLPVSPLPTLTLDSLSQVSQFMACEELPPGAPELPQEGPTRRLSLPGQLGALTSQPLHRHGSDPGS", "test": "primary screen, population patch clamp on CHO cells stably expressing hERG; higher = less effect of the substance", "units": {"hERG current change (%, negative = inhibition) at 10uM": "%"}}
{"compound": "CN1CCN(C(=O)C2=C[C@H](c3ccc4c(c3)OCO4)C[C@H](OCCCCO)O2)CC1", "hERG current change (%, negative = inhibition) at 10uM": -8.06}
{"compound": "COc1ccc(N(CC(=O)NC(C)C)S(=O)(=O)c2ccc(NC(C)=O)cc2)cc1", "hERG current change (%, negative = inhibition) at 10uM": 2.29}
{"compound": "C=CCN1C(=O)NC(c2ccccc2)(C(F)(F)F)S/C1=C(\\C#N)c1nnc(N2CCOCC2)n1-c1ccccc1", "note": "(centres unmarked)", "hERG current change (%, negative = inhibition) at 10uM": -19.4}
{"compound": "Cl.N=c1ccn(Cc2cccc(Cl)c2)cc1", "hERG current change (%, negative = inhibition) at 10uM": 2.03}
{"compound": "Fc1ccc(N2CCN(Cc3nnc(-c4ccccc4)o3)CC2)cc1", "hERG current change (%, negative = inhibition) at 10uM": -11.9}
{"compound": "O=C(Nc1ccc([N+](=O)[O-])cc1)C1(c2ccccc2)CCOCC1", "hERG current change (%, negative = inhibition) at 10uM": -69.1}
{"compound": "C/C(=N\\Nc1nc2ccccc2[nH]1)c1ccccn1", "hERG current change (%, negative = inhibition) at 10uM": -72.8}
{"compound": "CCCCC[C@H]1CN(Cc2ccccc2)C(=O)[C@@H]1CC(=O)NCc1ccc(OC)cc1", "hERG current change (%, negative = inhibition) at 10uM": -56.4}
{"compound": "O=[N+]([O-])c1ccc(N2CCNCC2)cc1NCC1CCCO1", "note": "(centres unmarked)", "hERG current change (%, negative = inhibition) at 10uM": -22.1}
{"compound": "CC(CCc1ccccc1)N1CCN(Cc2ccccc2)CC1", "note": "(centres unmarked)", "hERG current change (%, negative = inhibition) at 10uM": -75.2}
{"compound": "Cc1ccc(-n2ncc3c(=O)[nH]c(SCC(=O)N4CCN(c5ccccc5)CC4)nc32)cc1", "hERG current change (%, negative = inhibition) at 10uM": 3.28}
{"compound": "COc1cc(OC)c(OC)cc1CN(C)CCc1ccccn1.O=C(O)C(=O)O", "hERG current change (%, negative = inhibition) at 10uM": -11.2}
{"compound": "N/C(=N\\c1nc2ccccc2o1)NC(=O)c1ccc(Cl)cc1", "hERG current change (%, negative = inhibition) at 10uM": 35.6}
{"compound": "CCCN1C(=O)c2ccccc2NC1c1ccc(Cl)cc1", "note": "(centres unmarked)", "hERG current change (%, negative = inhibition) at 10uM": -7.23}
{"compound": "COc1ccc(C2=CC(=O)C[C@H](c3ccc(Cl)cc3)C2)cn1", "hERG current change (%, negative = inhibition) at 10uM": -12.4}
{"compound": "CC1(C)CC(=O)C2=C(C1)NC(=O)CC2c1cc(F)ccc1F", "note": "(centres unmarked)", "hERG current change (%, negative = inhibition) at 10uM": -21.6}
{"compound": "Cc1ccc(CN2CCN(/N=C/c3ccc(C)s3)CC2)c(C)c1", "hERG current change (%, negative = inhibition) at 10uM": -5.96}
{"compound": "CN1CCc2nc3sc(C(=O)NC4CC4)c(N)c3cc2C1", "hERG current change (%, negative = inhibition) at 10uM": 9.22}
{"compound": "Cn1c(=O)n(CCc2ccccc2)c(=O)c2c1nc1n2CCN1Cc1ccco1", "hERG current change (%, negative = inhibition) at 10uM": -55.5}
{"compound": "OCC[C@H]1C[C@H](O)[C@@H](O)[C@]2(CCCc3ccccc3O2)O1", "hERG current change (%, negative = inhibition) at 10uM": 0.151}
{"compound": "CCC(=O)N1CCN(c2ccc(NC(=S)NC(=O)COc3ccccc3)cc2)CC1", "hERG current change (%, negative = inhibition) at 10uM": -21.6}
{"compound": "Cc1nc2cc(-c3ccccc3)nn2c(C)c1CCC(=O)NCc1ccco1", "hERG current change (%, negative = inhibition) at 10uM": -37.4}
{"compound": "CCCCN(C(=O)CCC(=O)Nc1cc(C)on1)C(C(=O)NC(C)(C)CC)c1cccc(OC)c1OC", "note": "(centres unmarked)", "hERG current change (%, negative = inhibition) at 10uM": 1.4}
{"compound": "Cc1cccc(N2CCN(Cc3nc(-c4cccc(Oc5ccccc5)c4)oc3C)CC2)n1", "hERG current change (%, negative = inhibition) at 10uM": 4.13}
{"compound": "Cc1cc(Cl)ccc1NC(=S)N(CCCN1CCOCC1)Cc1cccs1", "hERG current change (%, negative = inhibition) at 10uM": -32.2}
{"compound": "CCCn1c(SCC(=O)N2CCN(c3ccc(OC)cc3)CC2)nc2c1c(=O)n(C)c(=O)n2C", "hERG current change (%, negative = inhibition) at 10uM": -36}
